# Laboratory results reported in PubChem BioAssay (NCATS).
# Inconclusive results are not listed. Entries that show only a call come without a potency. The source made the active and inactive calls. The call rests on the fitted dose curve; in most records, active means well fitted inhibition curve with a large enough effect; inconclusive means small, poorly fitted or top-dose-only effect; inactive means flat fitted curve, though single readings scatter.
# Target: Calcium and integrin-binding protein 1 (Homo sapiens) (UniProt Q99828)
# Assay: Primary qHTS for Identification of Calcium Integrin Binding Protein 1 (CIB1) Competitor (AID 1508620);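 further: GST tagged CIB1 binding a fluorescein labelled alphaIIb integrin peptide tracer; top concentration of the series differs between compounds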
# Conditions: CIB1-GST / FITC-alphaIIb peptide fluorescence polarization; series mostly up to 57.7 µM
# From the text: Assay Provider: Ulhas P. Naik, PhD Sidney Kimmel Medical College Thomas Jefferson University, Philadelphia, PA Primary function of platelets is to maintain hemostasis. At the site of vascular injury, platelets adhere to adhesive proteins such as collagen and von Willebrand factor. Adherent platelets are activated and generate soluble platelet agonists such as thrombin, ADP and thromboxane A2. Following exposure of circulating platelets to these agonists, results in platelet shape change, granule secretion and activation of platelet integrin alphaIIb-beta3. Ligand binding to activated integrin alphaIIb-beta3 triggers outside-in signaling, leading to platelet aggregation, stabilization of platelet plug, and clot retraction. Upon atherosclerotic plaque rupture also causes platelet plug formation, which underlies a number of cardiovascular diseases such as myocardial infraction and stroke. A number of anti-platelet drugs such as aspirin, clopidogrel, prasugrel, vorapaxar, and eptifibatide are currently available to prevent the thrombotic complications. However, these anti-platelet agents have several limitations including inherent variability in individual responses, developing resistance, and serious bleeding side effects. For these reasons they are not suitable for long-term protection. Based on the experiences with current anti-platelet drugs, it appears that the most useful therapeutic approach is to intersect the secondary responses such as integrin outside-in signaling or recruitment of platelets by TxA2 and secreted ADP. Compounds, which can largely preserve the primary hemostatic function of platelets but inhibit secondary response will be most desired therapeutic agents for treatment of cardiovascular disease. CIB1 is a calcium integrin binding protein, which specifically interact with the alphaIIb subunit of integrin alphaIIb-beta3. Binding of CIB1 to alphaIIb regulates the outside-in signaling in platelets, which is needed for thrombus stabilization and thrombus growth. […] Therefore, we propose that discovery of a small molecule that can prevent the association of CIB1 and alphaIIb-beta3 will be a potential anti-platelet agent that can block the thrombus formation without undue effect on hemostasis. Reference: [1] Naik MU, Nigam A, Manrai P, et al. CIB1 deficiency results in impaired thrombosis: the potential role of CIB1 in outside-in signaling through integrin alpha IIb beta 3. J Thromb Haemost.
# PROTOCOL TABLES SEQUENCE No. (1, 2, 3, etc.); […] (e.g., Cells, Incubation, Reagent, etc.); VALUE and DESCRIPTION. 1; Reagent; 3 uL; Protein or buffer (4/3x) 2; Compound; 46 nL; Control inhibitor / compound library 3; Time; 15 min; Room temperature incubation 4; Reagent; 1 uL; Fluorescent labeled peptide (4x) 5; Time; 1000 rpm; Centrifuge 6; Time; 15 min; Room temperature incubation 7; Detection; Ex 480/ Em 540; ViewLux Fluorescence Read NOTES (numbers refer to sequence above) 1; Protein Mixture: C1B1-GST (final concentrations of 1 uM). […] 3; Room temperature incubation. 4; Fluorescent Labeled Peptide: FITC-aIIb (final concentration of 100 nM). Sequence of alphaIIb peptide: Acetyl-[…]-FITC (purity is 95.83%). 5; Centrifuge 1000 rpm (164 g) for 15 seconds. 6; Room temperature incubation. 7; ViewLux Fluorescent Polization Read: excitation = 480(20) / emission = 540(25) S and P; FITC Dichroic mirror.
# Sequence of Calcium and integrin-binding protein 1 (Homo sapiens) (Q99828 whole entry, looked up): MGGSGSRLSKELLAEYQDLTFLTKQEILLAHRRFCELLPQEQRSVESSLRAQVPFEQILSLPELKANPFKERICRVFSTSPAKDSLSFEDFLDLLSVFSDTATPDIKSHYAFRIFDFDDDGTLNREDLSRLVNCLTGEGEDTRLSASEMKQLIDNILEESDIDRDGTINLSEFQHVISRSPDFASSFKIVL
row,Compound,Potency
1,CC(=O)Nc1cccc(-n2c(=O)n(C3CC3)c(=O)c3c(Nc4ccc(I)cc4F)n(C)c(=O)c(C)c32)c1,inactive
2,CC(C)=CCCC(C)=CCCC(C)=CCCC(C)=CCCC(C)=CCCC(C)=CCCC(C)=CCCC(C)=CCCC(C)=CCO,inactive
3,O=C(c1ccc(F)c(F)c1Nc1ccc(I)cc1F)N1CC(O)([C@H]2CCCCN2)C1,inactive
4,C=CC[N+]1([C@H]2C[C@H]3[C@@H]4CC[C@H]5C[C@H](O)[C@@H](N6CCOCC6)C[C@]5(C)[C@@H]4CC[C@]3(C)[C@H]2OC(C)=O)CCCC1,inactive
5,O=C1NC(=O)C(c2cnc3ccccn23)=C1c1cn2c3c(cccc13)CN(C(=O)N1CCOCC1)CC2,inactive
6,CCOC(=O)[C@@H](N)CCC(=O)N[C@@H](CSCc1ccccc1)C(=O)N[C@@H](C(=O)OCC)c1ccccc1,inactive
7,CC1(C)CC(=O)c2c(C(F)(F)F)nn(-c3ccc(C(N)=O)c(NC4CCC(O)CC4)c3)c2C1 (stereo not given),inactive
8,c1ccc(CNc2nc(N3CCOc4ccccc43)nc3c2CCCC3)cc1,inactive
9,COc1ccc2c(c1)CC[C@H]1[C@@H]2CC[C@]2(C)[C@@H](NCCCCCCN3C(=O)C=CC3=O)CC[C@H]12,inactive
10,CN[C@@H]1[C@@H](O)[C@@H](O[C@@H]2[C@@H](O)[C@H](O[C@H]3O[C@H](CN)[C@@H](O)[C@H](O)[C@@H]3O)[C@@H](N)C[C@@H]2NC(=O)[C@@H](O)CN)OC[C@]1(C)O,inactive
11,COc1cc2nccc(Oc3ccc(NC(=O)Nc4ccc(F)cc4F)c(F)c3)c2cc1OC,inactive
12,c1ccc(-c2oc3ncnc(NC[C@@H]4CCCO4)c3c2-c2ccccc2)cc1,inactive
13,Cc1ccc(NC(=O)c2ccc(CN3CCN(C)CC3)cc2)cc1Nc1nc(-c2cccnc2)cs1,inactive
14,COc1cc2c(cc1OC)[C@@H]1Cc3ccc(OC)c(OC)c3CN1CC2,inactive
15,Cc1cc(OCCCS(C)(=O)=O)cc(C)c1-c1cccc(COc2ccc3c(c2)OC[C@H]3CC(=O)O)c1,inactive
16,O=[N+]([O-])c1ccc(Nc2ccccc2-c2ccccc2)c2nonc12,inactive
17,O=C(Nc1ccc(OC(F)(F)F)cc1)c1sccc1NCc1ccnc2ccccc12,inactive
18,C[C@]12CC[C@@H]3c4ccc(O)cc4CC[C@H]3[C@H]1[C@@H](O)[C@@H](O)[C@H]2O,inactive
19,C[C@H](CCC(=O)O)[C@H]1CC[C@H]2[C@H]3[C@@H](CC[C@]12C)[C@@]1(C)CC[C@@H](O)C[C@H]1C[C@@H]3O,inactive
20,CCC[C@H](Nc1nc(-c2ccc(NC(=O)NCC)c(OC)c2)ncc1C)c1cccnc1,inactive

row,Compound,Potency
1,CN(C)CCCNC(=O)c1ccc(-c2cc(O)c3ncccc3c2)cc1,inactive
2,O=S(=O)(NCCNCC=Cc1ccc(Br)cc1)c1cccc2cnccc12,inactive
3,CC[C@H](NC(=O)[C@H](C)NC)C(=O)N1C[C@@H](O)C[C@H]1Cc1c(-c2[nH]c3cc(F)ccc3c2C[C@H]2C[C@H](O)CN2C(=O)[C@H](CC)NC(=O)[C@H](C)NC)[nH]c2cc(F)ccc12,inactive
4,Cc1cnc(CNC(=O)c2c(=O)c3ccc(N4CCCN(C)CC4)nc3n3c2sc2ccccc23)cn1,inactive
5,C=CC(=O)Nc1cccc(Sc2nc(Nc3ccc(N4CCN(C)CC4)cc3)ncc2Cl)c1,inactive
6,CN1[C@H]2CC[C@H]1CC(OC(=O)c1c[nH]c3ccccc13)C2 (stereo not given in full),inactive
7,C[C@@H](N)c1ccc(C(=O)Nc2ccnc3[nH]ccc23)cc1,inactive
8,C[C@@H](O)[C@H]1C(=O)N2C(C(=O)OCOC(=O)C(C)(C)C)=C(SC3CN(C4=NCCS4)C3)[C@H](C)[C@H]12,inactive
9,CCCCn1c(=O)n(Cc2ccccc2F)c(=O)c2[nH]c(Cc3ccc(NC(C)=O)cc3)nc21,inactive
10,O=C(O)C1=CC(O)C(O)[C@H](O)C1 (stereo not given in full),inactive
11,CC(C)(C)c1[nH]cnc1C=c1[nH]c(=O)c(=Cc2ccccc2)[nH]c1=O,inactive
12,CC(C)(O)CC(=O)NCCn1ccc2ncnc(Nc3ccc(Oc4cccc(C(F)(F)F)c4)c(Cl)c3)c21,inactive
13,Cc1ccc(S(=O)(=O)OCC(=O)Nc2ccc(C(=O)O)c(O)c2)cc1,inactive
14,CN1CCc2c(n(Cc3ccc(C(=O)NO)cc3)c3ccccc23)C1,inactive
15,C[C@@H](NC(=O)c1ncnc(N)c1Cl)c1ncc(C(=O)Nc2cc(C(F)(F)F)c(Cl)cn2)s1,inactive
16,COc1cc(Cl)cn2c(-c3cccc(NC4CNC4)n3)cnc12,inactive
17,CCC(C)SSc1ncc[nH]1 (stereo not given),inactive
18,O=C(CO)N1CCC(c2[nH]nc(-c3ccc(Cl)cc3)c2-c2ccncn2)CC1,inactive
19,COc1cc(N2CCN(C)CC2)ccc1Nc1nc(N)c(C(=O)c2c(Cl)cccc2Cl)s1,inactive
20,COc1ccc(CCC(=O)Nc2nc3ccc(Cl)cc3s2)cc1OC,inactive
